# Results filed as inconclusive are left out. A call without a number means that no potency is given here. A number with no mark means an inactive call. Active and inactive are the calls of the source. Unless noted, calls come from the whole dose curve; as a rule, active = well fitted curve in the direction sought with a large enough effect in the repeat runs; inconclusive = weak or mixed curves; inactive = no such curve, though single readings can be large; an effect the other way counts as inactive or inconclusive.
# Legend:
# [1] = qHTS assay to identify small molecule agonists of the vitamin D receptor (VDR) signaling pathway - cell viability counter screen (AID 743224); note: nearly all actives have a fitted effect of over 50% in size; note: potency is the fitted concentration of half-maximal effect
# In short: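 Plated VDR-bla cells (4 h, 37C) received compound, incubated 16 h, then LiveBLAzer substrate 2 h RT; CellTiter-Glo added afterwards, luminescence read at 30 min.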
# [2] = qHTS assay to identify small molecule antagonists of the vitamin D receptor (VDR) signaling pathway - cell viability counter screen (AID 743225); note: nearly all actives have a fitted effect of over 50% in size; note: potency is the fitted concentration of half-maximal effect
# In short: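 Same-well multiplex: following 16 h treatment of HEK 293T cells carrying a UAS-driven beta-lactamase reporter with compound and agonist (3 nM final), and a 2 h FRET substrate step, CellTiter-Glo was added and luminescence read after 30 min.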
# [3] = qHTS assay to identify small molecule agonists of the NFkB signaling pathway - cell viability counter screen (AID 1159515; calls by dose curve; note: nearly all actives have a fitted effect of over 55% in size)
# In short: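 Using the same wells as the NFkB reporter read, ME-180 NFkB-bla cells given compounds for 5 hr were assessed for viability via CellTiter-Glo, with luminescence taken after a 30 min room-temperature incubation.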
# [4] = qHTS assay to identify small molecule antagonists of the retinoid-related orphan receptor gamma (ROR-gamma) signaling pathway - cell viability counter screen (AID 1159520); note: nearly all actives have a fitted effect of over 50% in size; note: potency is the fitted concentration of half-maximal effect
# In short: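 Tet-on ROR gamma CHO cells (1,000/well) were plated 4 hr, given compounds in DMSO for 2 hr at 37 C, then induced with 1 uM final doxycycline for 16 hr. Viability was read as ATP by CellTiter-Glo luminescence after 30 min.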
# [5] = qHTS assay to identify small molecule agonists of the RXR signaling pathway - cell viability counter screen (AID 1159529); note: nearly all actives have a fitted effect of over 50% in size; note: potency is the fitted concentration of half-maximal effect
# In short: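 Counter screen: CellTiter-Glo luminescence. Cells: RXR-alpha-UAS-bla HEK 293T. Medium: 2% charcoal-stripped FBS. Treatment: 16 h, 37 C. Reagent incubation: 30 min, RT.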
# [6] = qHTS assay to identify small molecule antagonists of the retinoid acid receptor (RAR) signaling pathway - cell viability counter screen (AID 1159551); note: nearly all actives have a fitted effect of over 35% in size
# In short: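 Retinol-stimulated (1 uM final) C3RL4 cells, compound 6 h, 37 C; readout CellTiter-Glo luminescence (ATP) after 30 min RT incubation.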
# [7] = qHTS assay to identify small molecule agonists of the AP-1 signaling pathway - cell viability counter screen (AID 1159525; calls by dose curve; note: nearly all actives have a fitted effect of over 55% in size; note: potency is the fitted concentration of half-maximal effect)
# In short: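 ME-180 AP-1-bla, 2500 cells/well, Opti-MEM + 0.5% dialyzed FBS; overnight 37 °C; cpd 15-pt titration, 5 h 37 °C; CellTiter-Glo 30 min RT; luminescence read; normalised to TOAB and DMSO controls.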
# [8] = qHTS assay to identify small molecule agonists of the AP-1 signaling pathway (AID 1159526; calls by dose curve; note: potency is the fitted concentration of half-maximal effect)
# [9] = qHTS assay to identify small molecule antagonists of the retinoic acid receptor (RAR) signaling pathway (AID 1159552; note: nearly all actives have a fitted effect of over 50% in size; note: potency is the fitted concentration of half-maximal effect)
# In short: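 Antagonism of retinol-induced RARE reporter activity was measured in C3RL4 cells. Exposure to compounds and 1 uM final retinol lasted 6 hr at 37 C, with luminescence as endpoint.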
# [10] = biological target: Retinoic acid receptor RXR-alpha (Homo sapiens) (UniProt P19793); assay: qHTS assay to identify small molecule agonists of the RXR signaling pathway (AID 1159527; calls by dose curve; note: nearly all actives have a fitted effect of over 35% in size)
# Chain of Retinoic acid receptor RXR-alpha (Homo sapiens) (P19793 whole entry, looked up): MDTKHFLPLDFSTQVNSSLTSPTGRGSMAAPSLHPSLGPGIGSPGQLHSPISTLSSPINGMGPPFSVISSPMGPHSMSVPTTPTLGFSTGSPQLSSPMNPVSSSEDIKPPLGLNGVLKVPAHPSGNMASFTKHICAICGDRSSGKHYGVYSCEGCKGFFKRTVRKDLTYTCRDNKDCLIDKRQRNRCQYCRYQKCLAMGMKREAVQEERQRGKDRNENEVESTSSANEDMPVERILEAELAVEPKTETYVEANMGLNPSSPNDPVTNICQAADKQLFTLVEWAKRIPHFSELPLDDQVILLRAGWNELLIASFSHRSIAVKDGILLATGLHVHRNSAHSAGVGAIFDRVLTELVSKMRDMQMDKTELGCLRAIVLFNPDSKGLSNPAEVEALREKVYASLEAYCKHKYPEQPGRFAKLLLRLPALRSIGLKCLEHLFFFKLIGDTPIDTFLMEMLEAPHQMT
# In short: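 Compounds in DMSO were added to RXR-alpha-UAS-bla HEK 293T cells kept in 2% charcoal-stripped serum, and incubated 16 hr at 37 C with 5% CO2. Reporter signal came from a 2 hr B/G FRET substrate step.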
# [11] = qHTS assay to identify small molecule agonists of the retinoic acid receptor (RAR) signaling pathway (AID 1159553); conditions: C3RL4 RARE luciferase reporter, agonist, 6 h; activation: at 73.3 µM (top of the series)
# In short: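 Reporter readout comes from luciferase under RARE control in C3RL4 cells; compound exposure lasts 6 hr at 37 C in 5% CO2, and luminescence is recorded following a 30 min room-temperature incubation with reagent.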
# [12] = qHTS assay to identify small molecule agonists of the endoplasmic reticulum stress response signaling pathway (AID 1159516; active = well fitted activation curve with a large enough effect in the signal ratio in the repeat runs, not every such curve was filed as active; the % refers to the signal ratio)
# In short: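 An ESRE-bla HeLa cell assay: compounds were pin-transferred from DMSO onto overnight-plated cells and left 5 hr at 37 C. Substrate was then loaded for 2 hr at room temperature before reading fluorescence at 460 nm and 530 nm.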
# [13] = qHTS assay to identify small molecule agonists of the endoplasmic reticulum stress response signaling pathway - cell viability counter screen (AID 1159517; calls by dose curve; note: nearly all actives have a fitted effect of over 50% in size; note: potency is the fitted concentration of half-maximal effect)
# In short: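 Luminescence readout: CellTiter-Glo, 30 min RT, same wells as the ESRE-bla reporter read. HeLa ESRE-bla, 1,500 cells/well, o/n 37 C; cpd 5 hr 37 C/5% CO2.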
# [14] = biological target: Nuclear receptor ROR-gamma (Homo sapiens) (UniProt P51449); assay: qHTS assay to identify small molecule antagonists of the retinoid-related orphan receptor gamma (ROR-gamma) signaling pathway (AID 1159521; note: nearly all actives have a fitted effect of over 50% in size; note: potency is the fitted concentration of half-maximal effect)
# In short: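 Inducible-expression reporter assay: doxycycline (1 uM final) switched on RORγ in CHO cells bearing a ROR response element-luciferase construct, with test compounds present from 2 h beforehand. Decreased luminescence after 16 h defined antagonist activity.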
# [15] = qHTS assay to identify small molecule antagonists of the estrogen related receptor (ERR) signaling pathway - cell viability counter screen (AID 1224818);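 note: viability measured after 17.5 h of compound exposure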
# In short: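 After a 6 h pre-incubation, ERR cells were dosed by pin tool with compounds, positive/negative controls or DMSO alone. Following 17.5 h at 37 C and 30 min with CellTiter-Fluor, fluorescence was recorded.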
# [16] = qHTS assay to identify small molecule antagonists of the estrogen related receptor (ERR) signaling pathway (AID 1224819)
# In short: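 Luminescence readout (One-Glo, 30 min, RT) of ERR cell line after 18 h compound exposure at 37 C; cells seeded 2,000/well, pre-incubated 6 h, compounds pinned from DMSO stocks.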
# [17] = qHTS assay to identify small molecule agonists of the estrogen related receptor (ERR) signaling pathway (AID 1224820)
# In short: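 Quantitative HTS of the LOPAC library used NTP ERR reporter cells treated 18 h at 37 C. Signal is luminescence after One-Glo addition and a 30 min room-temperature incubation.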
# [18] = system: estrogen-related receptor alpha (ERRalpha) with PGC-1alpha coactivator, human; assay: qHTS assay to identify small molecule antagonists of the estrogen related receptor signaling pathway with the pleiotropic PPARgamma coactivator (PGC) (AID 1224821; calls by dose curve)
# In short: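 Quantitative HTS for antagonism: PGC/ERR cells received compounds after 6 h attachment and were incubated 18 h at 37 C, with luminescence (One-Glo) as the endpoint.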
structure (smiles),measurement,setting,value
COC(=O)CS,Potency,[1],inactive
same,Potency,[2],inactive
same,Potency,[3],inactive
same,Potency,[4],inactive
same,Potency,[5],inactive
same,Potency,[6],inactive
O=C(OCC(O)CO)c1ccccc1Nc1ccnc2cc(Cl)ccc12 (centres undefined),Potency,[2],inactive
same,Potency,[3],inactive
same,Potency,[7],inactive
same,Potency,[8],inactive
same,Potency,[5],inactive
same,Potency,[6],inactive
same,Potency,[9],inactive
OC(CCN1CCCC1)(c1ccccc1)C1CCCCC1 (centres undefined),Potency,[1],inactive
same,Potency,[2],inactive
same,Potency,[3],inactive
same,Potency,[4],inactive
same,Potency,[10],inactive
same,Potency,[5],inactive
same,Potency,[6],inactive
same,Potency,[11],inactive
CO[C@]1(NC(=O)CSC(F)F)C(=O)N2C(C(=O)O)=C(CSc3nnnn3CCO)CO[C@H]21,Potency,[1],inactive
same,Potency,[2],inactive
same,Potency,[3],inactive
same,Potency,[4],inactive
same,Potency,[8],inactive
same,Potency,[10],inactive
same,Potency,[5],inactive
same,Potency,[6],inactive
same,Potency,[9],inactive
CCCCCCCCC(CCCCCC)C(=O)O (centres undefined),Potency,[12],inactive
same,Potency,[13],54.9 µM (active)
same,Potency,[4],inactive
same,Potency,[7],49 µM (active)
same,Potency,[6],inactive
OC[C@H]1O[C@@H](n2cnc3c(=S)nc[nH]c32)[C@H](O)[C@@H]1O,Potency,[1],7.5 µM (active)
same,Potency,[2],8.49 µM (active)
same,Potency,[3],inactive
same,Potency,[13],inactive
same,Potency,[4],inactive
same,Potency,[7],inactive
same,Potency,[8],inactive
same,Potency,[5],2.13 µM (active)
same,Potency,[9],inactive
CC(=O)N/N=C/c1ccc([N+](=O)[O-])o1,Potency,[1],inactive
same,Potency,[2],inactive
same,Potency,[12],inactive
same,Potency,[8],inactive
same,Potency,[5],inactive
same,Potency,[6],inactive
same,Potency,[9],29.8 µM (active)
CC1(C)O[C@@H]2C[C@H]3[C@@H]4C[C@H](F)C5=CC(=O)C=C[C@]5(C)[C@H]4[C@@H](O)C[C@]3(C)[C@]2(C(=O)CO)O1,Potency,[1],inactive
same,Potency,[2],inactive
same,Potency,[13],inactive
same,Potency,[4],inactive
same,Potency,[10],inactive
same,Potency,[5],inactive
same,Potency,[6],inactive
N#CCCN(CCO)CCO,Potency,[1],inactive
same,Potency,[2],inactive
same,Potency,[12],inactive
same,Potency,[13],inactive
same,Potency,[4],inactive
same,Potency,[14],inactive
same,Potency,[7],inactive
same,Potency,[5],inactive
same,Potency,[6],inactive
Cc1cc(=O)c2c(O)c3c(O)cc(=O)c4c3c3c(cc(O)c1c23)C(C)(C)C=4O,Potency,[1],0.731 µM (active)
same,Potency,[4],1.64 µM (active)
same,Potency,[14],0.82 µM (active)
same,activation,[8],-0.228% [at 15.8 µM]
same,"activity, negative = inhibition",[9],-5.37% [at 19 µM]
CCC(=O)OC,Potency,[1],inactive
same,Potency,[12],inactive
same,Potency,[4],inactive
same,Potency,[8],inactive
same,Potency,[10],inactive
same,Potency,[5],inactive
same,Potency,[6],inactive
same,Potency,[9],inactive
same,Potency,[11],inactive
CCOc1ccccc1O[C@H](c1ccccc1)[C@H]1CNCCO1,Potency,[1],inactive
same,Potency,[2],inactive
same,Potency,[3],inactive
same,Potency,[13],inactive
same,Potency,[4],inactive
same,Potency,[7],inactive
same,Potency,[10],inactive
same,Potency,[5],inactive
same,Potency,[6],inactive
CN(C)CCC=C1c2ccccc2C=Cc2ccccc21,Potency,[1],inactive
same,Potency,[12],inactive
same,Potency,[13],inactive
same,Potency,[4],inactive
same,Potency,[14],inactive
same,Potency,[7],inactive
same,Potency,[6],inactive
same,Potency,[11],inactive
same,outcome,[15],inactive
same,outcome,[16],inactive
same,outcome,[17],inactive
same,outcome,[18],inactive
CC(=O)OCC(=O)NCCCOc1cccc(CN2CCCCC2)c1,Potency,[1],inactive
same,Potency,[2],inactive
same,Potency,[12],inactive
same,Potency,[13],inactive
same,Potency,[4],inactive
same,Potency,[14],inactive
same,Potency,[7],inactive
same,Potency,[8],inactive
same,Potency,[10],inactive
same,Potency,[5],inactive
same,Potency,[6],inactive
Oc1ccc(Cl)c2cccnc12,Potency,[1],0.376 µM (active)
same,Potency,[3],inactive
same,Potency,[14],inactive
same,Potency,[7],inactive
same,Potency,[6],inactive
same,Potency,[9],inactive
CCCCC(CC)COP(=O)(O)O (centres undefined),Potency,[1],inactive
same,Potency,[2],inactive
same,Potency,[4],inactive
same,Potency,[14],inactive
same,Potency,[7],inactive
same,Potency,[8],39.6 µM (active)
same,Potency,[5],inactive
same,Potency,[6],inactive
same,Potency,[9],inactive
same,Potency,[11],inactive
